Counter-ions that a name gives are not always drawn.
Assays:
Assay in all cases: growth AUC normalised to DMSO control (median) (fraction of control); higher = less growth inhibition, active = hit call of the paper
Conditions in all cases: 20 µM;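 active = normalised median growth AUC below 0.1 of DMSO control; inactive = AUC 0.1 or higher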
P. vulgatus RND KO = test system: P. vulgatus RND KO
Method in brief: (§1)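 Each strain went through two overnight passages under anaerobic conditions before growth in mGAM in 96-well plates, starting at OD578 0.01, with each compound from the approved-drug library at 20 μM and 1% DMSO. Inside an anaerobic incubator, OD578 was recorded every hour for 24 h. Growth curves were cut off at entry into stationary phase, and the area under the curve was calculated by the trapezoidal rule and normalised to vehicle wells on the same plate. Reported values are medians of three biological replicates.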

P. vulgatus WT = test system: P. vulgatus WT
Method in brief: as §1

[1] = test system: S. enterica typhimurium WT
Method in brief: as §1

[2] = test system: S. enterica typhimurium tolC KO
Method in brief: as §1

Measured: growth AUC normalised to DMSO control
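Also: active when median AUC fell below 0.1.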

O=c1oc2cc(O)ccc2s1 [Tioxolone]
inactive: P. vulgatus RND KO 1.02 | P. vulgatus WT 1.02 | [1] 0.989 | [2] 0.999

CCCc1c2oc(C(=O)O)cc(=O)c2cc2c(=O)cc(C(=O)O)n(CC)c12 [Nedocromil sodium]
inactive: P. vulgatus RND KO 1.02 | P. vulgatus WT 1.03 | [1] 0.992 | [2] 0.995

O=C1OC(c2ccc(O)cc2)(c2ccc(O)cc2)c2ccccc21 [Phenolphthalein]
inactive: P. vulgatus RND KO 0.979 | P. vulgatus WT 0.994 | [1] 1.02 | [2] 0.524

CCN1CCN(Cc2ccc(Nc3ncc(F)c(-c4cc(F)c5nc(C)n(C(C)C)c5c4)n3)nc2)CC1 [Abemaciclib]
inactive: P. vulgatus RND KO 0.994 | P. vulgatus WT 0.961 | [1] 1 | [2] 0.909

O=C1c2c(O)ccc(O)c2C(=O)c2c(NCCNCCO)ccc(NCCNCCO)c21 [Mitoxantrone dihydrochloride]
inactive: P. vulgatus RND KO 1.11 | P. vulgatus WT 1.04 | [1] 1 | [2] 0.999

CC(=O)Nc1ccccc1 [Acetanilide]
inactive: P. vulgatus RND KO 0.993 | P. vulgatus WT 1 | [1] 0.997 | [2] 1.01

O=C(O)COc1nn(Cc2ccccc2)c2ccccc12 [Bendazac]
inactive: P. vulgatus RND KO 0.998 | P. vulgatus WT 1.02 | [1] 1 | [2] 0.987

OC[C@H]1O[C@@H](n2cnc3cncnc32)[C@H](O)[C@@H]1O [Nebularine]
inactive: P. vulgatus RND KO 0.991 | P. vulgatus WT 0.997 | [1] 1 | [2] 0.997

COc1ccc(C(=O)c2ccc(C)cc2)c(O)c1 [Mexenone]
inactive: P. vulgatus RND KO 0.999 | P. vulgatus WT 1 | [1] 1 | [2] 0.931

C[C@H](NCc1ccc(OCc2cccc(F)c2)cc1)C(N)=O [Safinamide]
inactive: P. vulgatus RND KO 1.02 | P. vulgatus WT 1.01 | [1] 0.986 | [2] 1

O=C(NCCCN1CCOCC1)c1ccc(Cl)cc1 [Eprobemide]
inactive: P. vulgatus RND KO 1.04 | P. vulgatus WT 1.03 | [1] 1.01 | [2] 1

CC(=O)Nc1c(I)c(NC(C)=O)c(I)c(C(=O)O)c1I [Diatrizoic acid dihydrate]
inactive: P. vulgatus RND KO 0.922 | P. vulgatus WT 0.995 | [1] 0.998 | [2] 0.995

CCCC(CCC)C(=O)O[C@H]1C[C@H]2CC[C@@H](C1)[N+]2(C)C [Anisotropine Methylbromide]
inactive: P. vulgatus RND KO 1.09 | P. vulgatus WT 1.12 | [1] 0.997 | [2] 0.994

CC(C)Cc1ccc(C(C)C(=O)OCc2ccccn2)cc1 (stereo not drawn) [Ibuprofen Piconol]
inactive: P. vulgatus RND KO 1 | P. vulgatus WT 1.05 | [1] 0.999 | [2] 0.875

CC(/C=C1\SC(=S)N(CC(=O)O)C1=O)=C\c1ccccc1 [Epalrestat]
inactive: P. vulgatus RND KO 1.01 | P. vulgatus WT 1.05 | [1] 1.01 | [2] 0.921

CN(C/C=C/C#CC(C)(C)C)Cc1cccc2ccccc12 [Terbinafine]
inactive: P. vulgatus RND KO 1.01 | P. vulgatus WT 0.998 | [1] 1.01 | [2] 0.928

CCCCc1ncc(/C=C(\Cc2cccs2)C(=O)O)n1Cc1ccc(C(=O)O)cc1 [Eprosartan mesylate]
inactive: P. vulgatus RND KO 1.02 | P. vulgatus WT 1.02 | [1] 1.01 | [2] 1

CCc1oc2ccccc2c1C(=O)c1cc(I)c(O)c(I)c1 [Benziodarone]
inactive: P. vulgatus RND KO 0.647 | P. vulgatus WT 0.606 | [1] 0.999 | [2] 0.815

CC(=O)Nc1ccc(C(=O)O)cc1 [Acedoben]
inactive: P. vulgatus RND KO 0.997 | P. vulgatus WT 1.01 | [1] 1 | [2] 0.997

CN(C)CCc1c[nH]c2ccc(C[C@H]3COC(=O)N3)cc12 [Zolmitriptan]
inactive: P. vulgatus RND KO 0.971 | P. vulgatus WT 0.964 | [1] 1 | [2] 1

CN1c2cc(O)c(N=NC(N)=O)cc2CC1S(=O)(=O)O (stereo not drawn) [Carbazochrome sodium sulfonate]
inactive: P. vulgatus RND KO 1.01 | P. vulgatus WT 1 | [1] 1 | [2] 0.993

CCCCCNC(=N)N/N=C/c1c[nH]c2ccc(OC)cc12 [Tegaserod maleate]
inactive: P. vulgatus RND KO 0.999 | P. vulgatus WT 0.991 | [1] 0.994 | [2] 0.941
